# Rows were chosen to be rich in hits. Some 22% of all compounds tested hit in one or more screens of this group.
# CYP2C9 inhib: human CYP2C9 inhibition; inhibition, % at 5 µM; hit rate 20% among 96,000; CYP2C9 Supersomes, luciferin-H conversion, luminescence; AID 777;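 active = blocking of liver enzyme CYP2C9 beyond about 50% at 5 µM, limit read from the data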
# Target sequence (P11712 whole entry, looked up): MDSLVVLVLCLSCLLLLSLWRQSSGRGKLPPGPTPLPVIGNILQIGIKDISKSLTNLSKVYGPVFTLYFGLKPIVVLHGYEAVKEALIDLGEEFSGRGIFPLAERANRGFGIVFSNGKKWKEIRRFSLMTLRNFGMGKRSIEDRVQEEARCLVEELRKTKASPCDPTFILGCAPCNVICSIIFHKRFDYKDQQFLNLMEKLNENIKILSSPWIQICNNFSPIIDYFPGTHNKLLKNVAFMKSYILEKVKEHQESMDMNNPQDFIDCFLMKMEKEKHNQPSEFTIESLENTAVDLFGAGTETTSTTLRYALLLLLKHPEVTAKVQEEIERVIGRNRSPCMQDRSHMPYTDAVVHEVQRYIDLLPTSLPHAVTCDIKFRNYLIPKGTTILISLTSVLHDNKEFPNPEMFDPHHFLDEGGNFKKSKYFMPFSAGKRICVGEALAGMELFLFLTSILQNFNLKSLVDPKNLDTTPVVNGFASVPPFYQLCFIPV
# CYP2C9 act: CYP2C9 (human) activation; P11712; recombinant CYP2C9, luciferin-H conversion, luminescence; active compounds read high; factor 1 = untreated enzyme, 0 = blocked; activation factor at 5 µM; hit rate 1.4% among 96,000; AID 1024;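 active = activation factor of 2 or more for CYP2C9 at a 5 µM dose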;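 note: 0 = sulfaphenazole-blocked wells and 1 = vehicle-only wells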
# Measles CPE: protection of cells from measles virus. Measles virus-infected cells, CPE protection, absorbance. protection (pct of control), % at 4 µM. hit rate 1.5% among 140,000. AID 841; in the data active = protection mostly above about 24%, no sharp cut-off; inactive = mostly below about 26%
# CYP2C19 activ: activators of human cytochrome P450 2C19 | P33261 | recombinant CYP2C19, luciferin-H EGE luminescence; active compounds read high; 0 = fully inhibited enzyme, 1 = untreated enzyme | activation factor at 5 µM | 96,000 tested, under 10 active | AID 1025;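 active = activation factor of at least 2 at 5 µM in the primary screen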;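 note: 0 = wells with 2.5 mM tranylcypromine and 1 = vehicle-only wells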
# CYP2C19 inh: blocks human cytochrome P450 2C19 | P33261 | CYP2C19 Supersomes, luciferin-H EGE luminescence, 30 min | inhibition, % at 5 µM | hit rate 21% among 96,000 | AID 778;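 active = CYP2C19 inhibition above a set limit at 5 µM in the primary screen, cut at about 50% in these data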;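 note: plate controls were negative control wells for no effect and 2.5 mM tranylcypromine positive control for full effect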
# The depositor's hits bear a star; / = no result given.
SMILES,CYP2C9 inhib,CYP2C9 act,Measles CPE,CYP2C19 activ,CYP2C19 inh
C=CCn1c(SCC(=O)N2CCN(c3ccc(F)cc3)CC2)nnc1-c1ccco1,-1.5,1,13.5,1,-1.5
O=c1[nH]c(CN2CCCCC2)nc2ccccc12,-14.0,1.1,1.8,1.1,-10.2
CCOc1c(Br)ccc2c1sc1nc[nH]c(=O)c12,-5.5,1.1,20.4,0,97.5*
O=C(c1noc2c1CCc1ccccc1-2)N1CCc2ccccc2C1,-73.8,1.7,23.7,0.4,60.2*
O=C(Nc1ccccc1)C1CC(=O)N(c2ccc3c4c(cccc24)CC3)C1 (stereo not drawn),62.0*,0.4,12.9,1,2.6
COc1cc(C)nc(Oc2ccc(OCc3ccccc3)nn2)n1,30.6,0.7,9.0,0.2,75.2*
S=C(c1ccc(N2CCOCC2)cc1)N1CCOCC1,18.5,0.8,8.7,0.9,8.7
O=C(Nc1nnc(-c2ccccc2Cl)o1)c1cc2cc([N+](=O)[O-])ccc2s1,/,/,8.5,/,/
CCO/C(C)=C1\C(=O)Nc2ccccc21,-9.0,1.1,16.8,1.2,-18.6
O=C(CSc1ccc(-c2nc3ccccc3[nH]2)cn1)Nc1ccc(S(=O)(=O)N2CCCC2)cc1,/,/,5.1,/,/
Cc1cccc(N(CC(=O)NCc2ccc3c(c2)OCO3)C(=O)CCC(=O)Nc2ccccn2)c1C,58.8*,0.4,13.6,0.2,81.9*
O=C(NNC(=S)NCc1ccccc1)c1ccc2c(c1)OCO2,/,/,8.2,/,/
CC1Oc2ccccc2N(CC(=O)N(Cc2ccccc2)Cc2ccccn2)C1=O (stereo not drawn),65.1*,0.3,6.5,0.4,60.7*
Cc1cccc(NC(=O)c2ccccc2OCC(=O)N2CCOCC2)c1C,-3.1,1,1.4,0.9,9.5
CCOC(=O)C(NC(=O)c1ccccc1Cl)(Nc1ccc(C(F)(F)F)cc1)C(F)(F)F (stereo not drawn),/,/,19.6,/,/
CCOC(=O)Cc1csc(NC(=O)c2sc3nc4cc(C)ccc4cc3c2N)n1,/,/,23.7,/,/
O=C(NCc1cccc(Cl)c1)c1ccc2c(c1)OCO2,9.1,0.9,5.3,0.5,50.2*
CCn1c(N2CCN(C(=S)NC)CC2)nc2ccccc21,32.6,0.7,17.9,0.3,65.5*
O=C(NCc1cccs1)c1cccc(S(=O)(=O)N2CCCCC2)c1,67.2*,0.3,4.8,0.3,75.0*
CCOc1cc(CNc2ncc(-c3ccc(OC)cc3)n2C)ccc1O,47.2,0.5,7.3,0.4,59.4*
Cc1sc(NC(=O)c2ccccc2)c(C#N)c1-c1ccccc1,/,/,8.2,/,/
COc1ccc(CCNC(=O)CSc2cc(=O)[nH]c(N)n2)cc1OC,-8.6,1.1,6.6,1,-2.7
CCc1nc(SCCO)c2oc3ccccc3c2n1,65.8*,0.3,3.2,0.5,51.0*
CC(C)CCNC(=O)CCn1nc(-c2ccccc2)ccc1=O,13.3,0.9,14.9,0.9,13.7
CCCCCC(=O)N1CCN(CCN=CC2=C(O)CC(c3ccc(OC)cc3)CC2=O)CC1 (stereo not drawn),21.5,0.8,10.2,0.9,9.5
SMILES,CYP2C9 inhib,CYP2C9 act,Measles CPE,CYP2C19 activ,CYP2C19 inh
CCCc1cc(C(=O)NC2CCCCC2)no1,-28.9,1.3,-1.6,0.6,40.2
CNC(=O)NC(=O)CSc1nnc(C(F)(F)F)n1C,-10.9,1.1,2.5,1.1,-5.0
Cc1nnc(NC(=O)C(C)Oc2ccc3c(C)cc(=O)oc3c2)s1 (stereo not drawn),94.1*,0.1,6.2,0.9,12.2
O=S(=O)(N1CCCCC1)N1CCCN(S(=O)(=O)N2CCCCC2)CC1,50.4*,0.5,7.2,0.7,25.4
Cc1noc(C)c1S(=O)(=O)N(C)CC(=O)NCc1ccccc1,-1.2,1,8.4,0.9,5.4
N#CCCN(Cc1cccnc1)C(=O)Nc1ccc(Cl)c(Cl)c1,63.8*,0.4,9.5,0.1,92.1*
CCN1C(=O)c2ccc(C(=O)NCc3ccc4c(c3)OCO4)cc2C1=O,/,/,8.0,/,/
Cc1cc2cc(CNS(=O)(=O)c3ccccc3)ccc2n1C,74.3*,0.3,14.0,0,100.1*
CC1CCCCN1S(=O)(=O)c1cccc2cccnc12 (stereo not drawn),-288.9,3.9*,1.8,0.2,79.0*
Cc1ccc(-c2nnc(-c3ccc(NC(=O)Cc4cccs4)cc3)o2)cc1,83.5*,0.2,11.5,0.5,53.0*
CC(C)c1ccc(CNc2ccc(N3CCOCC3)cc2)cc1,-0.2,1,13.3,0,95.1*
COc1ccc[nH]c1=O,32.7,0.7,4.8,0.2,81.0*
COc1ccc(S(=O)(=O)N2CCC(C(=O)N3CCCC3)CC2)cc1,-67.2,1.7,6.3,0.5,48.0
CCN(CC)C(=O)CSc1nnc(-c2cc(OC)cc(OC)c2)o1,-27.1,1.3,3.0,0.7,28.1
O=C1c2ccccc2C(=O)N1Cc1nc(-c2ccncc2)no1,84.1*,0.2,6.2,0.1,92.2*
COC(=O)c1ccccc1NC(=O)CSc1nc(O)cc(=O)n1C1CCCC1,73.8*,0.3,6.0,0.7,28.0
c1cc(CNc2ccc3c(c2)OCO3)ccn1,62.8*,0.4,20.4,0.3,71.0*
Cc1cc(NC(=O)CSc2nnc(CNc3ccc(F)cc3)n2C2CCCCC2)no1,13.6,0.9,12.2,1,0.3
COc1ccc(C2=NN(C(=O)c3ccc(Cl)c([N+](=O)[O-])c3)C(c3ccccc3)C2)cc1 (stereo not drawn),/,/,4.7,/,/
COc1cccc(C2=CC(c3cccc(OC)c3OC(F)F)n3nnnc3N2)c1 (stereo not drawn),-6.9,1.1,17.3,0.6,42.4
O=C(O)c1ccccc1C(=O)NNc1ccc(F)cc1,0.0,1,15.1,1,-2.7
O=c1[nH][nH]c(-c2ccccc2O)c1C(C[N+](=O)[O-])c1ccc(Cl)cc1Cl (stereo not drawn),/,/,26.6,/,/
CCCn1c(NCc2cc(OC)ccc2OC)nc2ccccc21,28.0,0.7,3.4,0.3,68.1*
COc1ccc(NC(=O)CN(c2cc(C)cc(C)c2)S(=O)(=O)c2c(C)noc2C)cc1OC,50.5*,0.5,19.0,0.9,13.9
CCc1nc(SCc2cc(Cl)ccc2OC)n[nH]1,52.5*,0.5,10.4,0.1,94.5*
CCCC1C2C(=O)N(c3ccccc3OCC)C(=O)C2ON1c1ccccc1 (stereo not drawn),47.2,0.5,3.4,0.7,25.6
COc1ccccc1C(=O)Nc1ccc2c(c1)OCCO2,-108.2,2.1*,0.1,0.9,11.4
COc1ccc(-c2nc(CCNC(=O)c3ccco3)cs2)cc1OC,53.8*,0.5,3.4,0.7,32.7
CCOC(=O)c1cc2c(C)n(-c3ccc(OCC)cc3)c(C)c2cc(C(=O)OCC)c1=O,/,/,5.3,/,/
CC12CCC(C(=O)Nc3ccccc3Cl)(C(Br)C1=O)C2(C)C (stereo not drawn),/,/,36.3*,/,/

# Screening results as filed in PubChem.
